RE007 growth inh = less growth of the S. pombe RE007 Vpr strain. S. pombe RE007 Vpr strain, BacTiter-Glo ATP luminescence, 24 h. Potency, µM (top dose mostly 92.2 µM), hits mostly inhibitors. 360,000 compounds, 0.21% hits. AID 651644; active = well fitted falling curve with a large enough effect; inconclusive = small, poorly fitted or top-dose-only effect; inactive = no such curve, though single readings can be large or run the other way; also: nearly all actives have a fitted effect of over 50% in size
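Fission yeast RE007 carrying one integrated HIV-1 vpr copy, seeded at OD 0.01 in PMG+AL medium with 23 nL pinned compound. Grown 24 h at 30 degrees; viability read by BacTiter-Glo luminescence after 5 min.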
SARS PLpro yeast = SARS-CoV PLP inhibition in yeast | S. cerevisiae expressing SARS-CoV PLpro, growth rescue | 330,000 compounds, 0.19% hits | Potency, µM (highest dose often 32.9 µM), most hits filed as activators; also: nearly all actives have a fitted effect of over 55% in size
Pf growth 96h = P. falciparum growth inhibition at 96 hours; P. falciparum luciferase reporter growth, 96 h; Potency, µM (top dose mostly 28.7 µM), actives largely listed as inhibitors; 320,000 compounds, 6.9% hits; AID 504834; active = well fitted inhibition curve with a large enough effect; inconclusive = small, poorly fitted or top-dose-only effect, or another doubt; inactive = no such curve, though single readings can be large or run the other way
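96 h incubation, 37 C, 5% CO2, of luciferase-reporter P. falciparum-infected RBCs (2% hematocrit, 0.05% parasitemia final) with test compounds; endpoint luminescence.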
NS1 function inh = blocks influenza NS1 protein function; Potency, µM (top dose mostly 46.1 µM); 270,000 compounds, 0.4% hits; AID 2326; also: actives are rising curves; nearly all actives have a fitted effect of over 50% in size
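OD600 was taken as the measure of yeast growth restored by compound in an NS1-expressing S. cerevisiae strain. Cells had been washed out of glucose medium and diluted 1:100 into galactose -URA medium, pH 6.0.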
Pf growth 48h = P. falciparum growth inhibition at 48 hours (one generation) | P. falciparum luciferase growth in erythrocytes, 48 h | Potency, µM (highest dose often 28.7 µM), actives largely listed as inhibitors | 310,000 compounds, 5.9% hits | AID 504832; active = well fitted inhibition curve with a large enough effect; inconclusive = small, poorly fitted or top-dose-only effect, or another doubt; inactive = no such curve, though single readings can be large or run the other way
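Luminescence readout; reporter = integrated firefly luciferase in P. falciparum. RBC culture at 2% hematocrit, 0.1% parasitemia final, 37 C/5% CO2; decreased signal taken as growth inhibition.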
Hits are given with their value; n = inactive; u = inconclusive; x = no result given; [ ] = remark or other dose. Most compounds without a hit are left out; they make up all but 9.5% or so of the library. Unless noted, calls follow the shape of the full dose curve.

SMILES	RE007 growth inh	SARS PLpro yeast	Pf growth 96h	NS1 function inh	Pf growth 48h
CCOC(=O)C1CCN(C(=O)c2oc3ccc(S(=O)(=O)N4CC(C)CC(C)C4)cc3c2C)CC1 (stereo unspecified)	n	n	n	n	2.3µM
Cc1cc(-c2ccc(Cl)cc2)n2nc(C)cc2n1	n	n	10.4µM	n	n
O=C(OCC(=O)N(C1CCCCC1)C1CCCCC1)c1ccc(O)cc1	n	n	u	n	8.3µM
Cc1cccc(OCC(=O)Oc2ccc(Cl)cc2)c1	n	x	x	x	x
O=C(NCCCn1ccnc1)c1csc2ccccc12	n	n	10µM	n	n
CC(C)NC(=O)C1(S(=O)(=O)c2ccccc2)CC=CC1	n	n	n	n	n
Clc1c2c(nc3ccccc13)CCC2	n	n	n	n	n
CC(=O)c1cc(CN2CCC(n3nccc3NC(=O)c3ccccc3)CC2)cs1	n	n	n	n	n
CC1CC(C)(C)N(C(=O)CN2CCN(C)CC2)c2ccccc21 (stereo unspecified)	n	n	n	u	n
O=C(COc1cccc(C(F)(F)F)c1)Nc1cccc(S(=O)(=O)NC2=NCCCCC2)c1	n	x	x	x	x
COc1ccc(S(=O)(=O)Nc2c(C)n(C)n(-c3ccccc3)c2=O)cc1C(=O)O	n	n	n	n	n
CC(=O)C1=C(C)Nc2ncnn2C1c1ccc(Br)cc1 (stereo unspecified)	n	n	n	n	n
Cc1oc(-c2ccccc2Cl)nc1CN1CCCN(C(=O)c2ccco2)CC1	n	n	n	n	n
CN1/C(=C/c2cccc[n+]2CCO)Sc2ccccc21	n	n	u	n	u
CC1CCN(C(=O)C2CCN(S(=O)(=O)c3ccc4c(c3)CC(C)N4C(=O)C3CC3)CC2)CC1 (stereo unspecified)	n	n	n	n	9.3µM
COC(=O)C1[C@@H](OC)C(OC(=O)COc2ccc(OC)cc2)C[C@@H]2CN3CCc4c([nH]c5cc(OC)ccc45)[C@H]3C[C@H]12 (stereo partly specified)	x	x	6.7µM	x	8.5µM
COc1ccc(/C=C/C(=O)c2ccc(O)cc2)cc1CN1CCOCC1	n	n	n	n	u
N[C@@H](CC(=O)O)C(=O)O	x	x	x	n	x
CCN1C(=O)[C@@H]2[C@@H](c3ccc(-c4ccc(C(C)=O)cc4)cc3)N3CCC[C@@]3(C(=O)OC)[C@@H]2C1=O	n	n	u	x	9.3µM
CC(C)Nc1nc(NNc2nc(Cl)nc(NC(C)(C)C)n2)nc(NC(C)C)n1	n	n	13µM	n	u
COc1cc(/C=C2\C(=N)N3N=C(S(C)(=O)=O)SC3=NC2=O)ccc1OC(=O)c1ccco1	n	n	u	n	n
S=C1NCCc2ccccc2C1c1ccccc1Cl (stereo unspecified)	n	n	u	n	13µM
COC(=O)C(Cc1c[nH]c2ccccc12)NC(=O)c1cc(-c2ccc(OC)c(OC)c2)oc1C (stereo unspecified)	n	n	u	n	2.9µM
FC(F)(F)c1ccc(-c2cccc3c2C2CC3CCN2C(=S)NCCc2ccccc2)cc1 (stereo unspecified)	n	x	x	x	x
Cc1[nH]c2ccc(F)cc2c1CCN(Cc1ccncc1)C(=S)Nc1ccccc1	n	n	u	x	u
SMILES	RE007 growth inh	SARS PLpro yeast	Pf growth 96h	NS1 function inh	Pf growth 48h
O=C(COc1ccc2ccc(=O)oc2c1)N1CCN(C(=O)C2COc3ccccc3O2)CC1 (stereo unspecified)	n	n	u	n	u
NNC(=O)[C@@H](O)[C@H](O)[C@H](O)CO	x	x	x	n	x
Cc1cccc2c(N)c3c(nc12)CCCC3 (tested in a mixture with another compound)	n	n	u	n	4.7µM
COC(=O)[C@H]1[C@H]2C[C@@H]3c4[nH]c5cc(OC)ccc5c4CCN3C[C@H]2C[C@@H](OC(=O)/C=C/c2cc(OC)c(OC)c(OC)c2)[C@@H]1OC	n[18.4 µM]	x	0.93µM	x	0.74µM
CC(=O)Nc1ccc(NC(=O)c2cccc(S(=O)(=O)N3CCCCCC3)c2)cc1	n	n	x	x	x
CCN(c1ccccc1)c1nc(=O)c2cccnc2s1	n	n	u	n	n
O=S(=O)(Nc1nc2ccccc2nc1-[n+]1cccc(N=C([O-])c2ccc(Cl)cc2)c1)c1ccccc1	n	n	8.3µM	n	u
O=C(O)[C@@H]1[C@@H]2O[C@H]([C@@H](Br)[C@H]2Br)[C@H]1C(=O)O	x	x	x	n	x
Cc1ccc(C(=O)Cn2c(-c3ccccc3)noc2=O)cc1	n	n	n	n	n
O=C(CN1CCN(Cc2ccccc2F)CC1)Nc1ccccc1Cl	n	n	n	n	n
COc1ccccc1-c1nnc(NC(C)=O)s1	n	n	7.4µM	n	n
CC1CN(C(=O)/C=C/c2ccc([N+](=O)[O-])s2)CC(C)O1 (stereo unspecified)	n	n	u	x	u
CCc1ccc(Nc2n[n+](-c3ccccc3)c(/C=C/c3ccccc3)s2)cc1	x	n	1.17µM	n	u
CCCCn1c(N)c(N(CC(C)C)C(=O)C2CCN(S(=O)(=O)c3ccc(C)cc3C)CC2)c(=O)[nH]c1=O	n	n	u	x	13µM
CN1CCN(C(=O)CCCN2C(=O)/C(=C/c3ccc(Cl)cc3)SC2=S)CC1	n	n	10µM	x	u
Cc1c(Cl)ccc(S(=O)(=O)NCCN2CCOCC2)c1Cl	n	n	n	n	0.13µM
Cc1ccc(C)c(Cn2c3ccccc3c3cnn(CC(=O)NCCN4CCOCC4)c(=O)c32)c1	n	n	9.3µM	n	u
COC(=O)[C@@H]1[C@@H]2C[C@H]3c4[nH]c5ccccc5c4CCN3C[C@@H]2CC[C@@H]1O	x	x	n	n	n
CCN(CC)S(=O)(=O)c1ccc(C(=O)N(c2ccc(C)cc2)C2C=CS(=O)(=O)C2)cc1 (stereo unspecified)	n	n	u	x	n
O=C(/C=C/c1ccc([N+](=O)[O-])s1)N1CCCCC1	u	n	u	x	u
CCOC(=O)c1cc(C#N)c(N2CCN(C(=O)c3ccccc3)CC2)nc1C(F)(F)F	n	n	10µM	n	u
CCc1ccc(N(CC(=O)NCc2ccc(F)cc2)C(=O)c2csnn2)cc1	n	n	u	n	u
O=C(Cc1ccc(Cl)cc1)NNC(=O)C1CC=CCC1C(=O)O (stereo unspecified)	x	n	n	n	n
COC(=O)[C@]12CCCCC=C1N(CCC1=CCCCC1)C(=O)[C@H](CC(=O)NCc1cccc3ccccc13)C2	n	x	x	x	x
O=P(O)(CCc1ccccn1)CN1CCCCC1	n	n	n	n	x
SMILES	RE007 growth inh	SARS PLpro yeast	Pf growth 96h	NS1 function inh	Pf growth 48h
O=C(CSc1nc2ccccc2o1)N1c2ccccc2Sc2ccc(C(F)(F)F)cc21	n	n	u	n	13µM
CCOC(=O)C1=C(N)n2c(s/c(=C\c3ccco3)c2=O)=C(C(=O)OC(C)C)C1c1ccco1 (stereo unspecified)	n	n	u	n	2.9µM
CCOc1ccc(C(C)=O)cc1CN1C(=O)NC2(CCCCCC2)C1=O	n	n	4.7µM	n	2.3µM
O=C(CCN1C(=O)/C(=C\c2ccccc2)SC1=S)NCCCN1CCOCC1	n	n	7.4µM	n	13µM
O=C(NCCCN1CCCC1)c1ccc(Cn2c(=S)[nH]c3ccc(Br)cc3c2=O)cc1	x	n	n	x	13µM
Oc1cc(CN2COc3ccccc32)c(O)cc1CNC1CCCCC1	x	x	x	n	x
COC(=O)c1cnn(-c2ccccc2)c1/C=N/NC(=S)Nc1ccc(Cl)cc1	n	n	n	n	u
CC(=O)c1c(C)[nH]c(C(=O)OC(C)C(=O)Nc2ccc(C)c(S(=O)(=O)N3CCOCC3)c2)c1C (stereo unspecified)	n	n	5.2µM	x	9.3µM
CC(C)N(Cc1ccccc1)C(=S)Nc1cccnc1	n	n	7.4µM	n	u

Bioassay records deposited in PubChem by National Center for Advancing Translational Sciences (NCATS).
